Test results reported in PubChem BioAssay (NCI).
About 83,000 compounds went through this panel and 20% of them were active in at least one assay; those are over-represented in the sample as a whole.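 Negative percent growth values reflect cell death: -40 means 40% of the cells present at the start died, and -100 means all died.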 The source made the active and inactive calls. Rule for the calls: active = growth percent below 10; inactive = the rest.

What was measured:
Test in all cases: NCI-60 one-dose screen, 48 h (100 = growth as untreated, 0 = no growth, -100 = all killed)
Details in all cases: 10 µM unless noted
[1] = tested on: SK-MEL-2 melanoma
[2] = tested on: SN12C renal
[3] = tested on: UO-31 renal
[4] = tested on: TK-10 renal
[5] = tested on: ACHN renal
[6] = tested on: CAKI-1 renal
[7] = tested on: A498 renal
[8] = tested on: CCRF-CEM leukemia
[9] = tested on: RPMI-8226 leukemia
[10] = tested on: OVCAR-8 ovarian
[11] = tested on: OVCAR-5 ovarian
[12] = tested on: OVCAR-4 ovarian
[13] = tested on: SK-OV-3 ovarian
[14] = tested on: IGROV1 ovarian
[15] = tested on: OVCAR-3 ovarian
[16] = tested on: HS 578T breast
[17] = tested on: NCI/ADR-RES ovarian
[18] = tested on: MOLT-4 leukemia
[19] = tested on: SR leukemia

Measured: growth

COc1ccc(NC(=O)Cn2c(/C=C/c3cccc([N+](=O)[O-])c3)nc3ccccc3c2=O)cc1
inactive: [1] 106% | [2] 76.1% | [3] 22.9% | [4] 72.7% | [5] 20.3% | [6] 49.9% | [7] 92.8% | [8] 92.3% | [9] 124% | [10] 43.3% | [11] 118% | [12] 44.7% | [13] 42% | [14] 104% | [15] 50.7% | [16] 66.8% | [17] 70.8%

Cn1cc(-c2cc(N)n3nc(-c4cn(C)c5ncccc45)cc3n2)c2cccnc21
inactive: [1] 95.8% | [2] 90% | [3] 89.2% | [4] 86% | [5] 109% | [6] 86.5% | [7] 87.2% | [8] 85.2% | [18] 53.5% | [19] 51.1% | [9] 54.3% | [10] 61.3% | [11] 92.8% | [12] 71.4% | [13] 99.8% | [14] 98% | [15] 96.7% | [16] 89.2% | [17] 68.6%

O=C(COc1ccc(NC(=O)Nc2ccccc2)cc1)N=Nc1c(O)[nH]c2ccc([N+](=O)[O-])cc12
active: [1] -69.2% | [2] 9.08% | [18] 3.7% | [10] -30.5% | [12] 7.38% | [15] -76.9% | [16] -8.84%
inactive: [3] 80.2% | [4] 116% | [5] 96.2% | [6] 78.4% | [7] 133% | [8] 18.4% | [19] 19.1% | [9] 53.9% | [11] 61.2% | [13] 56.7% | [14] 22.5% | [17] 113%

COc1ccc(C(=O)/C=C/c2ccc(Cl)c(Cl)c2)cc1S(N)(=O)=O
active: [2] -2.78% | [3] -80.5% | [4] 5.47% | [5] -69.7% | [6] -7.4% | [9] -6.75% | [10] -45.3% | [15] -23.5%
inactive: [1] 66.9% | [7] 109% | [8] 12.4% | [11] 10.7% | [12] 34.6% | [13] 52.5% | [14] 11.1% | [16] 86.9% | [17] 14.8%

O=C(C1=CNC(=S)NC1c1ccc(O)cc1)c1cc2ccccc2oc1=O (stereo not drawn)
inactive: [1] 101% | [2] 99.3% | [3] 72.4% | [4] 130% | [5] 108% | [6] 87.6% | [7] 139% | [8] 92% | [18] 94.1% | [19] 75.5% | [9] 88.7% | [10] 100% | [11] 109% | [12] 96.1% | [13] 93.2% | [14] 108% | [15] 101% | [16] 97.8% | [17] 106%

CN(C)c1nc(NCCNS(=O)(=O)c2ccc(C(=O)/C=C/c3ccc(C(F)(F)F)cc3)cc2)nc(Nc2ccc(F)cc2)n1
inactive: [3] 25.5% | [4] 26.2% | [7] 49.6% | [8] 10.1% | [12] 11.6% | [13] 66% | [16] 52.1%
active: [1] -7.74% | [2] -99.1% | [5] 1.99% | [6] 4.56% | [18] 0.0408% | [19] -26.2% | [9] 0.159% | [10] -62.1% | [11] -68.9% | [14] -40.6% | [15] -86.7% | [17] -54.3%

CC1=C(C(=O)c2ccccc2)C(c2ccc(-n3cncn3)cc2)n2c(nc3ccccc32)N1 (stereo not drawn)
active: [3] -22.7%
inactive: [1] 101% | [2] 79.4% | [4] 104% | [5] 88.8% | [6] 62.8% | [7] 113% | [8] 70.9% | [18] 66.9% | [19] 76.9% | [9] 63.4% | [10] 91.4% | [11] 97.3% | [12] 71.8% | [13] 79.3% | [14] 83.1% | [15] 107% | [17] 85.6%

N#Cc1c(-c2ccc(Cl)cc2)nc2n[nH]c(-c3ccc(Cl)cc3)c2c1-c1cccs1
inactive: [1] 58.6% | [2] 45.7% | [3] 35.1% | [4] 97.3% | [5] 62.8% | [6] 39% | [7] 105% | [8] 38.1% | [19] 25.6% | [9] 17.7% | [10] 66.7% | [11] 75.8% | [12] 42.3% | [13] 54.2% | [14] 62% | [15] 63.5% | [17] 61.1%
active: [18] 3.89%

COC(OC)C1=C(C)OC(N)=C(C#N)C12C(=O)Nc1ccccc12 (stereo not drawn)
inactive: [1] 96.2% | [2] 93.3% | [3] 70.3% | [4] 161% | [5] 84.9% | [6] 108% | [7] 125% | [8] 54.6% | [18] 95.9% | [19] 73% | [9] 94.3% | [10] 91.9% | [11] 112% | [12] 101% | [13] 111% | [14] 92% | [15] 101% | [16] 95.4% | [17] 99.2%

O=C(NN1C(=O)/C(=C/C=C/c2ccc([N+](=O)[O-])o2)SC1=S)c1cccc(O)c1
active: [1] -88.2% | [2] -99.8% | [3] -98.6% | [4] -96.3% | [5] -100% | [6] -100% | [7] 2.42% | [8] 0.334% | [18] 2.92% | [19] 2.86% | [9] -10.1% | [10] -80.3% | [11] -98.5% | [12] -100% | [13] -80.9% | [14] -97.9% | [15] -100% | [16] -14.6% | [17] -32.1%

Cc1cccc(-c2nc(Nc3ccc(C)c(S(N)(=O)=O)c3)c3ccccc3n2)c1
active: [19] 9.02%
inactive: [1] 52.2% | [2] 29.8% | [3] 25.2% | [4] 60.1% | [5] 15.3% | [6] 24% | [7] 52.8% | [8] 17.7% | [18] 16.8% | [9] 12.9% | [10] 32.8% | [11] 47.6% | [12] 44.7% | [13] 103% | [14] 42.9% | [15] 39.3% | [16] 53.4% | [17] 18.7%
